From PubChem BioAssay
TGFb SMAD3 inh: qHTS for Inhibitors of TGF-b; HepG2 CAGA-GFP TGF-b/SMAD3 reporter, GFP fluorescence, 18 h; TGF-beta stimulated, 500 pg/mL final; Potency, µM (top dose mostly 46.1 µM), inactives show at the top dose activity, negative = inhibition, actives largely listed as inhibitors; actives 1.2% (n = 410,000); AID 588855, 2011; further: on the % scale 0 is the no-effect control and ±100 the full control effect; nearly all actives have a fitted effect of over 65% in size
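Cell-based qHTS in HEPG2 carrying a CAGA-GFP Smad reporter; compounds added before 500 pg/mL final TGF-beta, 18 h incubation at 37 degrees C, GFP fluorescence quantified per cell by imaging cytometry.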
A549 viability: Nrf2 qHTS screen for inhibitors: counterscreen for cytotoxicity. A549 ARE-Fluc cells, CellTiter-Fluor viability, 18-24 h. Potency, µM (series often up to 46 µM), for inactives: top-dose activity change, negative = cytotoxicity, actives largely listed as inhibitors. actives 0.16% (n = 390,000); further: on the % scale 0 is the no-effect control and ±100 the full control effect
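Cytotoxicity counterscreen: CellTiter-Fluor fluorescence was measured in A549 ARE_Fluc cells after 18-24 h of compound exposure in a concentration series. The subsequent BugLite luminescent read reports ARE-luciferase activity.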
HepG2 tox: qHTS for Inhibitors of TGF-b: Cytotox Counterscreen; actives 0.76% (n = 410,000); Potency, µM (series often up to 46.1 µM), for inactives: at the highest dose activity change, negative = cytotoxicity, most hits filed as cytotoxic; HepG2 CAGA-GFP viability, ATP luminescence, 18 h; AID 588856, 2011
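HepG2 CAGA-GFP cells (1000/well, DMEM with 1% FBS) received compound, then TGF-beta at 500 pg/mL final, and were incubated 18 hours at 37 degrees C. Viability was read by CellTiter-Glo luminescence. Media-only wells were set as complete cell-killing and DMSO as no toxicity.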
Nrf2 inh: Nrf2 qHTS screen for inhibitors | Potency, µM (series often up to 46 µM), inactives show at the highest dose activity change, negative = inhibition, usual class: inhibitors | AID 504444, 2011 | A549 ARE-Fluc reporter, luciferase luminescence, 18-24 h | actives 2.1% (n = 360,000); further: on the % scale 0 is the no-effect control and ±100 the full control effect; nearly all actives have a fitted effect of over 60% in size
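Quantitative HTS in A549 cells stably bearing an antioxidant response element-firefly luciferase construct. Inhibition of Nrf2-driven transcription was scored by luminescence after 18-24 h of compound exposure at 37 °C.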
Nrf2 ARE act: qHTS of Nrf2 Activators; AREc32 ARE-luciferase reporter (MCF7-derived line), luminescence, 24 h; Potency, µM (highest dose often 46.1 µM), without a hit: at the top dose activation, actives largely listed as activators; actives 0.31% (n = 410,000); AID 624171, 2012; further: % of control where 0% means no effect; nearly all actives have a fitted effect of over 65% in size
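Quantitative high-throughput format: AREc32 reporter cells, 1000 per well, received compound by pin transfer and were incubated 24 hr at 37 deg C, 5% CO2, before Steady-Glo luminescence detection.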
* marks the source's active call; other numbers are inactive results; ? = inconclusive; / = no result shown; ! = not confirmed by another sample; [ ] = another dose, or the depositor's remark. A selection: hits, their analogues and other compounds. The true share with any hit is near 3.6%. The call rests on the fitted dose curve; in most records, active means well fitted curve in the direction sought with a large enough effect; inconclusive means small, poorly fitted or top-dose-only effect, or another doubt; inactive means no such curve, though single readings can be large; an effect the other way counts as inactive or inconclusive. Potency means the concentration at half of the fitted maximal effect.

SMILES	TGFb SMAD3 inh	A549 viability	HepG2 tox	Nrf2 inh	Nrf2 ARE act
CC(CCC(C)C(C)(C)C)[C@@H]1CC[C@H]2C3C[C@H](OS(O)(=S)=S)[C@H]4C[C@H](OS(O)(=S)=S)[C@@H](OS(O)(=S)=S)C[C@]4(C)[C@H]3CC[C@]12C (stereo partly specified) (tested in a mixture with another compound)	?	?	16µM*	?	0%
Cc1cccc2sc(NNC(=O)c3ccc(S(=O)(=O)N4CCCC(C)C4)cc3)nc12 (stereo unspecified)	13µM*	-21%	-61%	?	0%
Cc1ccc(-c2cc3ccccc3nc2N2CCOCC2)cc1	-9%	?	-6%	23%	3%
Cc1ccc(C)c(Nc2nc3nonc3nc2Nc2cccc(C)c2C)c1	6.3µM*	?	-45%	5.8µM*	1%
O=S1(=O)C=C(N2CCCCC2)c2ccccc21	6%	-4%	-7%	1%	13µM*
N#Cc1ccc(OCC(=O)OCC(=O)Nc2ccc(N3CCOCC3)cc2)cc1	1%	-2%	1%	-3%	0%
CCN1C(=O)/C(=C/c2nc3ccccc3c(=O)n2-c2ccccc2)c2ccccc21	6%	-1%	16µM*	19%	6%
COc1ccc(OCC(O)CNCCOc2ccccc2OC)c(C(C)(C)C)c1 (stereo unspecified)	13µM*	-12%	-117%	-3%	-3%
CCOC(=O)C1=C(Cc2ccc(Cl)cc2)C(=O)c2ccccc2C1=O	?	15%[1.84 µM]	11µM*	?	?
Cc1ccc(Cc2c(C)nc3c(-c4ccccc4)c(C)[nH]n3c2=O)cc1	?	-10%	-35%	1%	0%
COc1cccc(-c2nc(CS(=O)CC(=O)N3CCN(c4cccc(C(F)(F)F)c4)CC3)c(C)o2)c1 (stereo unspecified)	16µM*	-2%	-38%	/	-2%
COc1ccc(C(=O)N/N=C/c2ccc(OC)c(COc3ccc(F)cc3)c2)cc1	-2%	3%	-39%	-9%	4%
CCOc1ccc(-c2cc(C(=O)NCCCn3ccnc3)c3ccccc3n2)cc1	-1%	1%	-15%	1%	4%
C#CCOCCOCCOCCNc1nc(N2CCN(C(=O)[C@H](C(C)C)n3cc(CCO)nn3)CC2)nc(N2CCN(C(=O)[C@H](CCCCN)n3cc(CCCC)nn3)CC2)n1	22%	-4%	2%	6%	-1%
O=C(NNc1ccccc1)Nc1ccccc1F	1%	3%	-7%	4%	2%
CN(C(=O)c1ccc(NC(=O)Cc2cccc([N+](=O)[O-])c2)cc1)C1CC1	-11%	-6%	-1%	-7%	3%
Clc1cccc(-c2ccc3ncnc(NCc4cccs4)c3c2)c1	?	-2%	-37%	?	4%
Cc1ccc(S(=O)(=O)c2cc3c(=O)n4cccc(C)c4nc3n(C3CCCCC3)c2=N)cc1	-8%	2%	-12%	-7%	0%
Cc1ccc2c(n1)sc1c(-c3ccc(Br)cc3)c(C#N)c(N)nc12	-3%	?	-1%	21µM*	4%
CC(Oc1ccc(F)cc1)C(=O)Nc1nc(-c2ccccn2)cs1 (stereo unspecified)	?	?	10%	21µM*	9%
O=[N+]([O-])c1ccccc1S(=O)(=O)N1CCN(Cc2cc3c(cc2O)OCO3)CC1	0%	5%	-21%	-30%	0%
Cc1ccc(S(=O)(=O)c2cc3ccccc3oc2=O)cc1	-16%	-1%	27%	-14%	5.6µM*
CCOc1ccc(C(=O)OCC(=O)N(Cc2ccccc2)Cc2ccccc2)cc1OC	-5%	7%	1%	-9%	0%
Cc1[nH]nc2c1C(c1ccc(-c3ccccc3C#N)o1)C(C#N)=C(N)O2 (stereo unspecified)	-27%	-4%	-59%	?	27%
Cc1ccc(C)c(OCC(=O)NCCNC(=O)COc2cc(C)ccc2C)c1	10%	-8%	-19%	15%	0%
SMILES	TGFb SMAD3 inh	A549 viability	HepG2 tox	Nrf2 inh	Nrf2 ARE act
CC(=O)c1ccc(OCC(O)CN(C)CCOc2ccc(Br)cc2)cc1 (stereo unspecified)	-28%	-1%	-26%	18µM*	5%
O=C(CSC1=NCCS1)Nc1nc2c(s1)CCCC2	17%	-1%	-2%	3%	?
CC1CCCCN1C(=O)COC(=O)c1ccc(S(C)(=O)=O)c([N+](=O)[O-])c1 (stereo unspecified)	?	-5%	7.9µM*	-3%	/
CCN(c1ccccc1)S(=O)(=O)c1cc(C(=O)OCC(=O)c2c(N)n(C)c(=O)n(C)c2=O)ccc1C	-5%	?	9%	18µM*	3%
CC(C)c1ccc(NC(=O)CSc2n[nH]c(=O)n2Cc2ccco2)cc1	?	-4%	-69%	10µM*	5%
COc1cc2c(NC3CCN(C)CC3)nc(N3CCCN(C)CC3)nc2cc1OCCOCCN(C)C	19%	/	27%	/	/
CCc1c(C)nc2c(-c3ccccc3)c(C)[nH]n2c1=O	-1%	-2%	-17%	-8%	5%
O=C(CSc1ccc(Cl)cc1)N/N=C/c1ccc([N+](=O)[O-])o1	?	?	-105%	23µM*	5%
CCN(CC)c1ccc(/C=N/NC(=O)c2cccc(S(=O)(=O)Nc3ccccc3OC)c2)cc1	16%	0%	-7%	-20%	0%
CCCC1Cc2[nH]c(=O)c(C#N)cc2CO1 (stereo unspecified)	-1%	2%	5%	-8%	-1%
CCCN1CCN(S(=O)(=O)c2cc3c(cc2C)NC(=O)CO3)CC1	0%	2%	-5%	5%	0%
COc1ccc2c(CN3CCN(c4ccccc4F)CC3)cc(=O)oc2c1	?	/	-12%	/	-1%
N#Cc1ccc(C23CC4(C2)[C@H](CN(P(=O)(c2ccccc2)c2ccccc2)[C@@H]4c2ccccc2)C3c2ccc(Cl)nc2)cc1 (stereo partly specified)	13µM*	?	-29%	?	0%
O=C(NNC(=O)c1ccccc1-c1ccccc1C(=O)O)c1ccccc1	19%	-11%	0%	6%	0%
CCOC(=O)c1c(CSc2ccccc2)oc2ccc(O)cc12	?	0%	-35%	?	-1%
CC(/C=C/C=C/c1ccccc1)=N/NC(=O)c1ccc2c(c1)OCCO2	0%	2%	11µM*	7%	5%
Cc1cccc(CS(=O)(=O)c2ncc(Cl)c(C(=O)Nc3nnc(C(C)C)s3)n2)c1	11µM*	?	11µM*!	1%	-2%
COc1cccc(O)c1CN1CCC(C(=O)Nc2ccc(-c3cccc(C)c3)cc2)CC1	?	?	13µM*	?	-3%
NC(c1ccccc1)c1csc(NC(=O)Nc2ccc(OC(F)(F)F)cc2)n1 (stereo unspecified)	?	/	-112%	/	3%[9.22 µM]
CC(=O)N1CCN(c2ccc(NCc3ccc(C)cc3)cc2)CC1	-4%	-20%	-18%	-14%	2%
